In PubChem BioAssay AID2783 (National Center for Advancing Translational Sciences (NCATS), 2010):
Results filed as inconclusive are left out. Active and inactive are the calls of the source. The call rests on the fitted dose curve; in most records, active means well fitted inhibition curve with a large enough effect in the polarisation, with a control signal flat (not every such curve was filed as active); inconclusive means small, poorly fitted or top-dose-only effect, or effect the other way, or a change in a side signal; inactive means no such curve, though single readings can be large or run the other way; the % refers to the polarisation.

The compounds below were run against Menin (Homo sapiens) (UniProt O00255) (assay: Confirmation of Inhibitors Targeting the Menin-MLL Interaction in MLL Related Leukemias: Competition With Fluorescein Labeled MLL-derived Peptide). Settings: Fluorescence polarization, fluorescein-MLL peptide displacement from menin; series mostly up to 100 µM.
Sequence of Menin (Homo sapiens) (O00255 whole entry, looked up): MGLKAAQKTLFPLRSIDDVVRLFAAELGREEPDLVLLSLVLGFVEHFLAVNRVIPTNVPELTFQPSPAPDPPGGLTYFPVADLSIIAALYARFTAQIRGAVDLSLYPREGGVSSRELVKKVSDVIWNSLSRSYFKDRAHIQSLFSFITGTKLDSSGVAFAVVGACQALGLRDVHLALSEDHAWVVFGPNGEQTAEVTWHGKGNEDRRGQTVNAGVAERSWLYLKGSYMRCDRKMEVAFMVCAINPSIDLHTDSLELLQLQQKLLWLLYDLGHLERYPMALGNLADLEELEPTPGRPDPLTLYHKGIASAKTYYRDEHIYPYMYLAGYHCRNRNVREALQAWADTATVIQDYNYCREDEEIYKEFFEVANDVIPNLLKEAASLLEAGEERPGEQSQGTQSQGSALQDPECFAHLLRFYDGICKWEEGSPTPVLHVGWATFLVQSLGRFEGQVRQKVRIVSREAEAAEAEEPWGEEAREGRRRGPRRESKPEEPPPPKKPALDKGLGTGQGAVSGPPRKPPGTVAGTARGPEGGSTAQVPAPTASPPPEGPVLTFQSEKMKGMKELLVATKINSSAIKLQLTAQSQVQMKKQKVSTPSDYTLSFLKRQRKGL

outcome, inactive:
COc1ccc(C)cc1N(C(=O)c1snc(C(N)=O)c1N)C(C(=O)NC1CCCC1)c1ccc(F)cc1 (stereo not drawn)
O=C(N1CCOCC1)N1CCN(S(=O)(=O)c2ccc(Cl)cc2)CC1
O=C(N/N=C/c1cn(-c2ccccc2)nc1-c1cc2ccccc2o1)c1ccccc1Br
O=C(Nc1ccc2c(c1)OCO2)c1ccccc1
Cn1c(=O)[nH]c(=O)c2c1nc(Br)n2CCSc1nc2ccccc2o1
O=C(Nc1cc(Br)ccc1O)c1cc(-c2cccs2)on1
O=C(CSc1ccc(Cl)cc1)Nc1ccc(NC(=O)c2ccco2)cc1
CC1CN(c2c3c(nc4ncnn24)CCCC3)CC(C)O1 (stereo not drawn)
COc1cc(SC)ccc1C(=O)Nc1cccc(C2OCCCO2)c1
COc1ccccc1/C=N/n1c(N)c(S(=O)(=O)c2cccs2)c2nc3ccccc3nc21
COc1cccc(-c2nn(-c3ccccc3)cc2/C=C\C(=O)c2cccs2)c1
Cc1ccc(NS(=O)(=O)c2csc(C(N)=O)c2)cc1C
COc1ccc(S(=O)(=O)Nc2cc(SCC(=O)O)c(O)c3ccccc23)cc1
Cc1nc(C)c(-c2ccc(SCc3ccccc3F)nn2)s1
Cc1ccc(C#CC(C)(O)C(C)(C)C)cn1 (stereo not drawn)
CN(CCOc1ccc(Cl)cc1)CC(O)c1ccccc1 (stereo not drawn)
c1ccc(-c2ccc(-c3csnn3)cc2)cc1
CC(c1ccncn1)N(C)Cc1nc(-c2ccc(C(F)(F)F)cc2)no1 (stereo not drawn)
Cc1ccc(NC(=O)C(OC(=O)c2ccc(C=O)cc2)c2ccccc2)cc1Cl (stereo not drawn)
CSC[C@@H]1NC(=S)N(c2ccc(C)cc2)C1=O
CCCCC(=O)NC(=S)Nc1nnn(CCC)n1
Cc1cc2c(c(=O)n1Cc1ccccc1)C1O[C@](c3ccsc3)(Cc3cc(C#N)ccc31)O2
CCOC(=O)c1sc(NC(=O)Nc2ccc(Cl)cc2)nc1C
Cc1ccc(F)c(C2C3C=CCC(C)C3C(=O)N2Cc2ccccc2)c1 (stereo not drawn)
NS(=O)(=O)c1ccc(NC(=O)c2ccc(S(=O)(=O)N3CCc4ccccc43)cc2)cc1
NC(=O)c1cc2ccccc2o/c1=N/NC(=O)c1cccc(F)c1
Cc1c(CCOC(=O)CC23CC4CC(CC(C)(C4)C2)C3)sc[n+]1Cc1ccc([N+](=O)[O-])cc1
CN(C)CCCNCC(=O)c1c(-c2ccccc2)n(C)c2ccccc12
Cc1ccc(C(C[N+](=O)[O-])c2c(C)[nH]n(-c3ccccc3)c2=O)cc1 (stereo not drawn)
O=C(CCn1nc(-c2ccccc2)ccc1=O)N1CCN(c2ccccn2)CC1
c1ccc2c(c1)NCC1CCCN21 (stereo not drawn)
CCCCn1c(SCC(=O)NCc2ccc(OC)c(C(=O)O)c2)nc2cc(S(N)(=O)=O)ccc21
CCC(=O)NC(=S)Nc1ccc(-c2nc3ccc(C)cc3s2)cc1
